Screening results (PubChem)
TLR4-MyD88 BLA – blocks binding of human TLR4 to MyD88; O00206+Q99836; HeLa CL3-4 TLR4/MyD88 BLA complementation, FRET ratio; inhibition, % at 8.4 µM; 200,000 tested, 0.18% active; AID 861; in the data active = inhibition above about 25%
NOD2-RIPK2 inh – inhibitors of human NOD2-RIPK2 interaction | O43353 | CHO BLA complementation NOD2-RIPK2, CCF4 ratio | inhibition, % at 4.98 µM | 360,000 tested, 0.38% active | AID 624267; in the data active = inhibition above about 21%
Myeloid diff MLP – promotes myeloid progenitor differentiation; ER-HoxA9 myeloid progenitors, lysozyme-GFP differentiation, flow cytometry; calls only at 10 µM; 360,000 tested, 1% active;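 active = normalized GFP-positive differentiation at or above the plate's own cutoff, the solvent-only control mean plus 3 SD; inconclusive = no clear call, values can overlap the other calls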;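 note: cells exposed to compound for four days before flow analysis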
ABCB6 inh 2 – blocks the human ABCB6 transporter; Q9NP58; K562-ABCB6 porphyrin accumulation, flow cytometry, 1 h; hits give low values; fluorescence ratio to DMSO, % at 10 µM; 360,000 tested, 0.19% active; AID 602162;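 active = fluorescence ratio to DMSO below 75%, the collection mean minus 3 SD; inconclusive = too few cells collected in the well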;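 note: signal is porphyrin accumulated inside mitochondria; lower ratio means ABCB6 inhibition with less porphyrin fluorescence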
TLR9-MyD88 inh – blocks human TLR9 binding to MyD88; CHO BLA complementation TLR9-MyD88, CCF4 FRET ratio; inhibition, % at 4.98 µM; 340,000 tested, 0.21% active; AID 504734;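 active = inhibition above the mean over all tested compounds plus 3 SD, cut at about 21% in these data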
Calls only; ! = a repeat was not active. Shown are actives, neighbours in structure and some others; about 1.7% of the full set was active somewhere.

Results for COC(=O)c1ccc2c(c1)c(-c1ccccc1)c(-c1ccccc1)n2C ?
NOD2-RIPK2 inh: inactive; Myeloid diff MLP: inactive; ABCB6 inh 2: inactive; TLR9-MyD88 inh: inactive

How did COc1ccc(C)cc1S(=O)(=O)N(CC(=O)NCc1ccc(Cl)cc1)Cc1ccccc1 do in these assays?
TLR4-MyD88 BLA: inactive; NOD2-RIPK2 inh: inactive; Myeloid diff MLP: active; ABCB6 inh 2: inactive; TLR9-MyD88 inh: inactive

What do the screens show for `CCOc1ccc(S(=O)(=O)NCCC(=O)Nc2cccc(C(=O)OC)c2)cc1`?
NOD2-RIPK2 inh: inactive; Myeloid diff MLP: inactive; ABCB6 inh 2: inactive; TLR9-MyD88 inh: inactive

How did CCCN1C(=O)/C(=C/c2ccc(C)s2)SC1=Nc1ccc(OC)cc1 do in these assays?
TLR4-MyD88 BLA: inactive; NOD2-RIPK2 inh: inactive; Myeloid diff MLP: inactive; ABCB6 inh 2: inactive; TLR9-MyD88 inh: inactive

How did C=C[C@@H]1c2cc(C)ccc2N(S(=O)(=O)c2ccc(C)cc2)[C@H](c2ccc(OC(C)=O)cc2)C1(C#N)C#N do in these assays?
NOD2-RIPK2 inh: inactive; Myeloid diff MLP: active; ABCB6 inh 2: inactive; TLR9-MyD88 inh: inactive

What do the screens show for `CN(C)c1ccc(C(=O)C(=O)N2CCN(c3ccccc3)CC2)cc1`?
NOD2-RIPK2 inh: inactive; Myeloid diff MLP: inactive

Results for C=C1C[C@]23C[C@@]1(O)CC[C@H]2[C@@]12C=C[C@H](O)[C@@](C)(C(=O)O1)[C@H]2[C@@H]3C(=O)O ?
NOD2-RIPK2 inh: inactive; Myeloid diff MLP: active!; ABCB6 inh 2: inactive; TLR9-MyD88 inh: inactive

Results for COc1ccc2oc(-c3ccc(C)c(NC(=O)CSc4ccc(Cl)cc4)c3)nc2c1 ?
TLR4-MyD88 BLA: inactive; NOD2-RIPK2 inh: inactive; Myeloid diff MLP: active; ABCB6 inh 2: inactive; TLR9-MyD88 inh: inactive

How did COc1ccccc1N1N=C(c2ccc([N+](=O)[O-])cc2)CC1c1ccccc1 (centres undefined) do in these assays?
NOD2-RIPK2 inh: inactive; Myeloid diff MLP: active; TLR9-MyD88 inh: inactive

How did COc1ccccc1Cc1c(-c2ccc(F)cc2)nc2ccc(Cl)cn12 do in these assays?
NOD2-RIPK2 inh: inactive; Myeloid diff MLP: inactive; ABCB6 inh 2: inactive

What do the screens show for `COc1ccc(C(=O)C(OC(=O)c2ccc(C)c(NC(C)=O)c2)c2ccccc2)cc1` (centres undefined)?
TLR4-MyD88 BLA: inactive; NOD2-RIPK2 inh: inactive; Myeloid diff MLP: active; ABCB6 inh 2: inactive; TLR9-MyD88 inh: inactive

How did Cc1ccccc1C(=O)N1CCC(C(=O)OCc2ccccc2Cl)CC1 do in these assays?
NOD2-RIPK2 inh: inactive; Myeloid diff MLP: inactive; ABCB6 inh 2: inactive; TLR9-MyD88 inh: inactive

What do the screens show for `O=C(O)c1ccccc1Nc1ccnc(C(F)(F)F)c1`?
NOD2-RIPK2 inh: inactive; Myeloid diff MLP: inactive; ABCB6 inh 2: inactive; TLR9-MyD88 inh: inactive

How did Cc1ccc(Cn2c(NCCc3ccccc3)nc3c2c(=O)n(C)c(=O)n3C)cc1 do in these assays?
TLR4-MyD88 BLA: inactive; NOD2-RIPK2 inh: inactive; Myeloid diff MLP: active; ABCB6 inh 2: inactive; TLR9-MyD88 inh: inactive

How did COc1cccc(C2c3cc4c(cc3OC(N3CCOCC3)C2C)OCO4)c1O (centres undefined) do in these assays?
NOD2-RIPK2 inh: inactive; Myeloid diff MLP: active; ABCB6 inh 2: inactive; TLR9-MyD88 inh: inactive

Results for COc1ccc(S(=O)(=O)N2CCN(CCOc3ccc(Br)cc3)CC2)cc1OC ?
NOD2-RIPK2 inh: inactive; Myeloid diff MLP: inactive; ABCB6 inh 2: inactive; TLR9-MyD88 inh: inactive

What do the screens show for `CCn1c(=NC(=O)CS(=O)(=O)c2ccc(F)cc2)sc2cccc(OC)c21`?
NOD2-RIPK2 inh: inactive; Myeloid diff MLP: active; ABCB6 inh 2: inactive; TLR9-MyD88 inh: inactive

How did COc1ccc(C(C)(O)c2nc(-c3ccncc3)cs2)cc1 (centres undefined) do in these assays?
NOD2-RIPK2 inh: inactive; Myeloid diff MLP: active; ABCB6 inh 2: inactive

Results for O=C1C(=Cc2cccc(O)c2O)SC(=S)N1CCCN1CCOCC1 ?
NOD2-RIPK2 inh: inactive; Myeloid diff MLP: active; ABCB6 inh 2: inactive; TLR9-MyD88 inh: inactive

What do the screens show for `Cc1ccc(C(=O)C[n+]2cccc3cc(C)ccc32)cc1`?
TLR4-MyD88 BLA: inactive; NOD2-RIPK2 inh: inactive; Myeloid diff MLP: active; ABCB6 inh 2: inactive; TLR9-MyD88 inh: inactive

How did COc1ccc(CCNC(=O)C(NS(=O)(=O)c2cccc3nsnc23)C(C)C)cc1OC (centres undefined) do in these assays?
NOD2-RIPK2 inh: inactive; Myeloid diff MLP: inactive; ABCB6 inh 2: inactive; TLR9-MyD88 inh: inactive

Results for CC(=O)c1ccc(OC(=O)C(CCS(C)(=O)=O)N2C(=O)c3ccccc3C2=O)cc1 (centres undefined) ?
TLR4-MyD88 BLA: inactive; NOD2-RIPK2 inh: inactive; Myeloid diff MLP: inactive; ABCB6 inh 2: inactive; TLR9-MyD88 inh: inactive

How did CC1C(=O)N(Cc2cn(CCC3OCCCO3)nn2)CCS(=O)(=O)N1Cc1ccc(-c2ccc(Cl)nc2)cc1 (centres undefined) do in these assays?
NOD2-RIPK2 inh: inactive; Myeloid diff MLP: inactive; ABCB6 inh 2: inactive; TLR9-MyD88 inh: inactive

Results for O=C(Nc1ccc(C(F)(F)F)cc1)c1csc(-c2ccncc2)n1 ?
TLR4-MyD88 BLA: inactive; NOD2-RIPK2 inh: inactive; Myeloid diff MLP: inactive; ABCB6 inh 2: inactive; TLR9-MyD88 inh: inactive

What do the screens show for `O=C(c1cc(-c2cccc(Cl)c2)on1)N1CCc2ccccc2C1`?
NOD2-RIPK2 inh: inactive; Myeloid diff MLP: active; ABCB6 inh 2: inactive; TLR9-MyD88 inh: inactive

Results for CC1(C)CC(N2CCN(CCO)CC2)=CC(=S)N1 ?
NOD2-RIPK2 inh: inactive; Myeloid diff MLP: active; ABCB6 inh 2: inactive; TLR9-MyD88 inh: inactive

How did O=C(Nc1ccc(Cl)c(-c2nc3ccccc3[nH]2)c1)c1ccc2c(c1)OCO2 do in these assays?
TLR4-MyD88 BLA: inactive; NOD2-RIPK2 inh: inactive; Myeloid diff MLP: active; ABCB6 inh 2: inactive; TLR9-MyD88 inh: inactive

Results for NC(=O)C1CCN(CC(=O)Nc2cccc(C(=O)Nc3cccc(C(F)(F)F)c3)c2)CC1 ?
TLR4-MyD88 BLA: inactive; NOD2-RIPK2 inh: inactive; Myeloid diff MLP: inactive; ABCB6 inh 2: inactive; TLR9-MyD88 inh: inactive

Results for CC1CC(C)(C)NC(=S)N1CCCC(=O)N1CCN(c2ccc(F)cc2)CC1 (centres undefined) ?
TLR4-MyD88 BLA: inactive; NOD2-RIPK2 inh: inactive; Myeloid diff MLP: inactive; ABCB6 inh 2: inactive; TLR9-MyD88 inh: inactive

Results for COc1ccc(CNC(=O)CN(Cc2ccccc2)S(=O)(=O)c2ccc(Cl)cc2)cc1 ?
TLR4-MyD88 BLA: inactive; NOD2-RIPK2 inh: inactive; Myeloid diff MLP: inactive; ABCB6 inh 2: inactive; TLR9-MyD88 inh: inactive

What do the screens show for `CC1N(C)c2cccc3cccc(c23)N1C`?
TLR4-MyD88 BLA: inactive; NOD2-RIPK2 inh: inactive; Myeloid diff MLP: active; ABCB6 inh 2: inactive; TLR9-MyD88 inh: inactive

How did Cc1cccc(CCNC(=O)CCS(=O)(=O)c2ccc3nc(C)sc3c2)c1 do in these assays?
NOD2-RIPK2 inh: inactive; Myeloid diff MLP: inactive; ABCB6 inh 2: inactive; TLR9-MyD88 inh: inactive
